# About 83,000 compounds went through this panel and 20% of them were active in at least one assay; those are over-represented in the sample as a whole.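 Values shown are percent growth following 48 h exposure of cells in 96-well plates to a single concentration of compound; below 10 was considered active.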 Values without a mark were called inactive. The source made the active and inactive calls.
# Test system: MOLT-4 leukemia
# Assay: NCI-60 one-dose screen, 48 h (100 = growth as untreated, 0 = no growth, -100 = all killed)
# Details: 10 µM unless noted
row,Compound,growth
1,CCCCCCCCCCCCCCCCCCOc1ccccc1CC(=O)OCC[N+]1(C)CCCC1,18.1%
2,O=C(c1ccc(-c2ccccc2)cc1)c1ccc([N+](=O)[O-])cc1,52.6%
3,O=C1Nc2ccccc2/C1=C\c1nc(-c2ccccc2F)n2ccccc12,70.6%
4,O=C(OCc1ccc2cccc(O)c2n1)N1CCN(C(=O)c2cc3cc(F)ccc3[nH]2)CC1,-16.9% (active)
5,O=C(NNc1nccc(Nc2ccc(S(=O)(=O)Nc3ccncc3)cc2)n1)c1ccccc1,96.7%

# From PubChem BioAssay (NCI)
